# Assay results: PubChem BioAssay (NCI)
# This is part of a sample that, as a whole, favours compounds with a hit. Of some 79,000 tested, about 15% had one in any assay. Values without a mark were called inactive. Calls of active or inactive are those of the source. Cut-off read from the data, not from the text of the source: active = growth inhibition above about 70%; inactive = the rest.
# What was measured:
# [1] = NCI Yeast Anticancer Drug Screen. Data for the rad50 strain (AID 155);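 note: 0% = growth of vehicle-only cultures of the same strain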; details: S. cerevisiae rad50 strain growth inhibition; at 50.0 µM; hits give high values
# Outline: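 Yeast carrying a defined DNA repair defect were exposed to test compounds, and growth was compared with vehicle-treated controls to give percent inhibition.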
# [2] = NCI Yeast Anticancer Drug Screen. Data for the mec2-1 strain (AID 157); details: S. cerevisiae mec2-1 strain, at 50.0 µM, hits give high values
# Outline: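 Yeast mec2-1 mutant treated with compound. Readout: growth inhibition vs vehicle controls.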
# [3] = NCI Yeast Anticancer Drug Screen. Data for the sgs1 mgt1 strain (AID 161);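 note: 0% = growth of cultures given vehicle only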; details: S. cerevisiae sgs1 mgt1 strain, at 50.0 µM, hits give high values
# Outline: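 Mutant yeast exposed to compound; growth scored against vehicle-only wells.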
# [4] = NCI Yeast Anticancer Drug Screen. Data for the cln2 rad14 strain (AID 165);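 note: 0% = growth equal to vehicle treated cultures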; details: S. cerevisiae cln2 rad14 strain, at 50.0 µM, hits give high values
# Outline: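 cln2 rad14 yeast strain; compound exposure; growth inhibition read vs vehicle controls.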
# [5] = NCI Yeast Anticancer Drug Screen. Data for the bub3 strain (AID 167); details: S. cerevisiae bub3 mutant strain, at 50.0 µM, hits give high values
# Outline: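 Compounds were applied to a genetically altered yeast strain carrying a cell-cycle control defect. Growth inhibition was scored against vehicle-treated controls.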
# [6] = NCI Yeast Anticancer Drug Screen. Data for the mlh1 rad18 strain (AID 175); details: S. cerevisiae mlh1 rad18 strain growth inhibition; at 50.0 µM; hits give high values
# Outline: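 Yeast w/ defined DNA-repair lesions; compound exposure; growth vs vehicle controls → % inhibition.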
SMILES,growth inhibition [1],growth inhibition [2],growth inhibition [3],growth inhibition [4],growth inhibition [5],growth inhibition [6]
CN1CCCN(C(=O)N(c2ccccc2)c2ccccc2)CC1,-19.3%,-12.8%,7.45%,-3.6%,-5.65%,7.4%
COc1cc(C)cc2c(-c3c(OC(C)=O)cc(OC(C)=O)c4c3C[C@H](C)N(C(C)=O)[C@H]4C)cc(-c3cc(-c4c(OC(C)=O)cc(OC(C)=O)c5c4C[C@H](C)N(C(C)=O)[C@H]5C)c4cc(C)cc(OC)c4c3O)c(O)c12,41%,31.5%,34.5%,7.65%,-44%,16.4%
CC(=O)OCC1OC(n2cc([N+](=O)[O-])c(=O)[nH]c2=O)C(OC(C)=O)C(OC(C)=O)C1OC(C)=O (configuration not stated),-12.8%,9.9%,-8.65%,-20%,12.8%,-35.1%
COC(=O)CCOc1ccccc1,15.1%,5.1%,0.25%,11.9%,-8.8%,-18.8%
CC1OC(OC2C(Oc3cc(O)c4c(=O)cc(-c5ccc(O)cc5)oc4c3)OC(CO)C(O)C2O)C(O)C(O)C1O (configuration not stated),-6.15%,5.75%,-14.2%,-19.9%,6.35%,-7.65%
CCOC(=O)C1(C)CCCCC1=O (configuration not stated),7.45%,-6.55%,3.2%,7.95%,5.9%,2.95%
COc1ccc(Cl)cc1NC(=O)c1ccccc1C(=O)O,1.2%,20.9%,-3.2%,-4.3%,12.4%,-26.1%
CC(=O)n1[nH]c(=O)n(-c2ccc(Cl)cc2)c1=O,-36.5%,-37.2%,-30.1%,2.1%,-22.2%,-73%
Cc1ccc(S(=O)(=O)OC(CI)C2OC(c3ccccc3)OC3COC(c4ccccc4)OC32)cc1 (configuration not stated),0.25%,13.2%,7.7%,8.6%,16.1%,25.6%
COc1ccc(C=Nc2ccc(C(=O)O)cc2)cc1,0.5%,9.35%,1.45%,-2.25%,13.9%,-6.25%
C=C(C)C(=O)OCC(O)C[N+](C)(C)C (configuration not stated),0.35%,-15.8%,2.9%,11.2%,5.1%,4.3%
CC(=O)Nc1ccc(/C=N/Nc2ccccc2)cc1,97.9% (active),98.8% (active),98.5% (active),96.6% (active),98.5% (active),98.7% (active)
CC(=O)NCC(OC(C)=O)c1ccc2c(c1)[nH]c1ccccc12 (configuration not stated),17.1%,-6.5%,-3.3%,10.1%,11.2%,31.2%
CCc1cn(O)c(C)cc1=N,25.3%,11.1%,6.15%,5.8%,12%,21.1%
COc1ccc(N=C2C(=Nc3ccc(OC)cc3)N(c3ccccc3[N+](=O)[O-])C(=S)N2c2ccc(OC)cc2)cc1,3.6%,-24%,10.7%,-49.5%,-1.35%,-10.9%
COc1cc2c(cc1OC)C(=O)C1(CO)COC(=O)C1C2 (configuration not stated),-7.7%,-19%,-2.15%,-1.4%,-1%,5.9%
CC(C)=NOC(C)C(=O)O (configuration not stated),-11.9%,18.2%,-24.4%,10.2%,-0.9%,-3.15%
Cc1cc(-c2ccccc2)nc(Nc2cc3ccccc3[nH]2)n1,-8.6%,13.2%,-17.6%,0.05%,-4.25%,0.4%
Cc1ccc(Cl)cc1NC(=O)Oc1ccc(Cl)cc1C,23.2%,9.1%,-7.8%,8.8%,15.7%,3.25%
COc1cc(NCCCCCNC(C)C)c2ncccc2c1,48.9%,20.2%,35.3%,27.9%,35.6%,54%
Cc1ccc(-c2c(N)nc(NC#N)nc2CCC(=O)Nc2ccccc2[N+](=O)[O-])cc1,1.9%,1.35%,-14.6%,5.5%,3.7%,5.4%

SMILES,growth inhibition [1],growth inhibition [2],growth inhibition [3],growth inhibition [4],growth inhibition [5],growth inhibition [6]
O=[S@@]1Nc2cc(Cl)c(Cl)cc2S1,9.6%,-2%,-6.6%,3.45%,-0.05%,14.1%
COC[C@@H](N=Cc1ccc(OC)cc1)C(C)C,-12.2%,-19.4%,-49.6%,-28.8%,25.9%,-30.5%
Cn1c(-c2ccccc2)cc(=O)cc1-c1ccccc1,-22.9%,13.1%,-10.2%,-1.25%,-4.45%,-19.2%
O=c1[nH]c2cccccc-2c1-c1nc2ccccc2[nH]1,40.6%,15.2%,33.6%,19.5%,16.7%,8.95%
O=C(O)/N=N\C(=O)O,-36.9%,-23.9%,-19.4%,-5.05%,-26.4%,-27.2%
CC(C)N(C(=O)C12CC3CC(CC(C3)C1)C2)C(C)C,24.9%,0.45%,8.05%,13.2%,20.9%,6.15%
O=C(Nc1ccccc1F)OCCCl,11.8%,-23.6%,6.55%,1.45%,3.55%,4.4%
O=CN(c1ccccc1)c1ccccc1,3.8%,-2.4%,-2.7%,-15.4%,-4.55%,-23.6%
C=CCNC(=O)CCCCCCCC1C(CCCCCCCC)C2(Cl)C(Cl)=C(Cl)C1(Cl)C2(Cl)Cl (configuration not stated),23.6%,-4.6%,18.2%,-12.2%,1.75%,17.8%
NC(=O)N1CCCC1=O,-18.4%,-18.9%,-20.8%,-8.5%,-11.3%,-20.9%
CCNC(=O)NCc1cc(C)ccc1C,7.85%,-12.2%,-11.4%,19.2%,6.45%,12.1%
Cc1ccc(N(C)C(=O)Nc2ccccc2)c(C)c1,4.1%,3.6%,8.6%,-20.6%,4.55%,-12.8%
CC1=NN(c2ccccc2)C(=O)C1=C1SCCCS1,-14.2%,-25.4%,10.6%,16.4%,-4.9%,1.8%
CSc1ccc(NC(=O)Oc2ccc(NC(C)=O)cc2)cc1,8.55%,-0.95%,6.05%,14.4%,22.8%,4.45%
COc1cc(C2OCCO2)ccc1O,12.8%,7.05%,-0.35%,39%,5.05%,-11%
CCOc1ccccc1NC(=S)NC1CCCCC1,-8.65%,-9.3%,3.7%,-17.2%,25.1%,-6.3%
CCC(C)NC(=O)c1ccccc1C (configuration not stated),6.25%,-2.75%,-3.2%,-10.2%,8.15%,-0.2%
CCc1ccc(OC(=O)CCl)cc1,-19.4%,9.5%,-21.6%,-28.7%,-3.4%,-42.5%
CCC1(C#N)OC1C (configuration not stated),26.9%,-24.1%,23.1%,10.8%,5.15%,27.4%
O=c1[nH]c(=O)c2[nH]c(=O)[nH]c2[nH]1,8.35%,-7.15%,-13.5%,27.9%,7.25%,-17.9%
CCCCCCCCCc1ccc(COCCCC)cc1,21.9%,55.1%,56.1%,50.1%,49.5%,48.8%
